Assay results reported in PubChem BioAssay (NCATS).
Inconclusive results are not listed. Entries that show only a call come without a potency. A number with no mark means an inactive call. Activity calls are given as the source filed them. The call rests on the fitted dose curve; in most records, active means well fitted inhibition curve with a large enough effect; inconclusive means small, poorly fitted or top-dose-only effect; inactive means no such curve, though single readings can be large or run the other way.

Columns and labels:
[1] = system: Zika virus NS2B-NS3 protease (unlinked complex); assay: Primary screen GU Rhodamine qHTS for Zika virus inhibitors: Unlinked NS2B-NS3 protease assay (AID 1347159); further: nearly all actives have a fitted effect of over 60% in size
How it was run: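 Buffer 10 mM Tris-HCl pH 8.0, 0.01% Tween 20. Unlinked protease 25 nM; compound preincubation 15 min, RT, protected from light. Substrate Rhod110, 1.5 microM; ~15% conversion in 15 min.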

[2] = system: Zika virus NS2B-NS3 protease (linked construct); assay: Primary screen NINDS Rhodamine qHTS for Zika virus inhibitors (AID 1347160); further: nearly all actives have a fitted effect of over 55% in size
How it was run: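 Aprotinin served as in-plate control. Conditions: 25 nM linked NS2B-NS3, pH 8.0 Tris buffer, titrated compounds, 15 min preincubation and 15 min reaction with 1.5 microM Rhod110 substrate at room temperature.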

Row | Structure (SMILES) | Potency [1] | Potency [2] | activity change, negative = inhibition [1] | activity change, negative = inhibition [2]
1 | COC(=O)C1=COC(O[C@@H]2O[C@H](CO)[C@@H](O)[C@H](O)[C@H]2O)/C(=C\COC(=O)c2ccc(OC3OC(CO)C(O)C(O)C3O)c(OC)c2)C1CC(=O)OCCc1ccc(O)cc1 (stereo partly drawn) | inactive | inactive |  | 
2 | CCC(=O)O[C@]1(C(=O)CCl)[C@@H](C)C[C@H]2[C@@H]3C[C@H](F)C4=CC(=O)C=C[C@]4(C)[C@@]3(F)[C@@H](O)C[C@@]21C | inactive | inactive |  | 
3 | COCCN(C)Cc1ccc2nc3sc(C(=O)N(C)C4CCCCC4)cn3c2c1 | inactive | inactive |  | 
4 | C[C@@H]1O[C@@H](O[C@H]2[C@H](OC(=O)C34CCC5(C)C(=CCC6C7(C)CC(O)C(O[C@@H]8O[C@H](C(=O)O)[C@@H](O)[C@H](O)[C@H]8O)C(C)(C(=O)O)C7CCC65C)C3CC(C)(C)CC4O)O[C@H](C)[C@@H](O)[C@@H]2O)[C@H](O)[C@@H](O[C@@H]2OC[C@](O)(CO)[C@H]2O[C@@H]2O[C@H](CO)[C@@H](O)[C@H](O)[C@H]2O)[C@H]1O (stereo partly drawn) |  |  | 4.07% [at 19.1 µM] | -17.8% [at 10.7 µM]
5 | C[C@@H]1C[C@H]2[C@@H]3CCC4=CC(=O)C=C[C@]4(C)[C@@]3(F)[C@@H](O)C[C@]2(C)[C@@]1(O)C(=O)COP(=O)(O)O | inactive | inactive |  | 
6 | O=C(/C=C/c1ccccc1)OCC1=CC[C@@H]2C(C(=O)O)=CO[C@@H](O[C@@H]3O[C@H](CO)[C@@H](O)[C@H](O)[C@H]3O)[C@H]12 | inactive | inactive |  | 
7 | COC1C2=C(COC2=O)C2(C)CCCC(C)(CO)C2C1OC(=O)c1ccccc1 (stereo not drawn) | inactive | inactive |  | 
8 | C[C@]12CC[C@@H]3c4ccc(O[C@@H]5O[C@H](C(=O)O)[C@@H](O)[C@H](O)[C@H]5O)cc4CC[C@H]3[C@@H]1CCC2=O | inactive | inactive |  | 
9 | CCOC(=O)[C@H](CCc1ccccc1)CC1(C(=O)N[C@H]2CCc3ccccc3N(CC(=O)O)C2=O)CCCC1 | inactive | inactive |  | 
10 | Cc1ncc([N+](=O)[O-])n1CC(O)CN1CCOCC1 (stereo not drawn) | inactive | inactive |  | 
11 | O=C(CCO[C@@H]1O[C@H](CO)[C@@H](O)[C@H](O)[C@H]1O)c1ccc(O)cc1 | inactive | inactive |  | 
12 | COc1cc(C)c(C(=O)O[C@H]2[C@@H](O)[C@H](n3ccc(=O)[nH]c3=O)O[C@@H]2CO)c(OC)c1 | inactive | inactive |  | 
13 | O=C(COc1ccc(Cl)cc1)NC1CCC(NC(=O)COc2ccc(Cl)cc2)CC1 (stereo not drawn) | inactive | inactive |  | 
14 | CC(O)C(O)/C=C/C=C/C(=O)O[C@@H]1C=C2COC(=O)[C@]2(O)[C@@]2(C)CCCC(C)(C)C12 (stereo partly drawn) | inactive | inactive |  | 
15 | COC1=CC(=O)O[C@@H](/C=C/c2ccccc2)[C@@H]1O | inactive | inactive |  | 
16 | CC(=O)NCCCCn1c2c(c3ccccc31)C(=O)NCC2 | inactive | inactive |  | 
17 | Cc1[nH]cnc1C1CCN(c2nc3cccc4c3n2CCC4=O)CC1 | inactive | inactive |  | 
18 | C=C1C[C@]23C[C@H]1CC[C@H]2[C@]1(C)CCC[C@@]2(CO)C(=O)O[C@H]([C@H]21)[C@@H]3O | inactive | inactive |  | 
19 | C=CC(C)(C)C12CC3C(=O)NC(Cc4cnc[nH]4)C(=O)N3C1Nc1ccccc12 (stereo not drawn) | inactive | inactive |  | 
20 | CC1(C)CCCC2(C)C(CO)C3CCC2C31 (stereo not drawn) | inactive | inactive |  | 
21 | CC1=CC2(O)/C=C/C(C)(O)CC(O)/C=C/C(=O)OC23C(=O)NC(CC(C)C)C3C1C (stereo not drawn) | inactive | inactive |  | 
22 | CC1CCC2C(C)(C)CC(C)(CO)C2(O)C1C(=O)O (stereo not drawn) | inactive | inactive |  | 
23 | COc1cc(COC2OC(CO)C(O)C(O)C2O)cc(OC)c1O (stereo not drawn) | inactive | inactive |  | 
24 | Clc1ccc(CN[C@H]2CCN(c3ncc(Br)cn3)C2)c(Cl)c1 | inactive | inactive |  | 
25 | CNC(=O)O[C@H]1COc2ccc(N3CCN(C4COC4)CC3)cc2[C@@H]1NC(=O)c1ccc(F)cc1 | inactive | inactive |  | 
26 | Cc1ccc(Sc2cncc3sc(C(N)=O)cc23)cc1 | inactive | inactive |  | 
27 | O=C(c1ccccn1)c1cnn2c(-c3ccncc3)ccnc12 | inactive | inactive |  | 
28 | O=C1[C@H](O[C@@H]2O[C@H](CO)[C@@H](O)[C@H](O)[C@H]2O)Oc2ccccc2N1O | inactive | inactive |  | 
29 | O=C(/C=C/c1ccc(O)cc1)OC[C@H]1O[C@@H](OC(=O)/C=C/c2ccccc2)[C@H](O)[C@@H](O)[C@@H]1O | inactive | inactive |  | 
